Source: PubChem BioAssay (NCATS)
Inconclusive results are not listed. The source made the active and inactive calls. Calls follow the shape of the dose curve; as a rule, active = well fitted cell-killing curve with a large enough effect; inconclusive = small, poorly fitted or top-dose-only effect, or effect the other way; inactive = flat fitted curve, though single readings scatter.

Experiments:
Experiment in all cases: Primary qHTS to identify gynecologic anti-cancer compounds using libraries of approved drugs and bioactive compounds (AID 1345084); also: nearly all actives have a fitted effect of over 55% in size
[1] = tested on: C33A; conditions: Gynecologic cancer cell panel viability, ATPlite luminescence, 48 h; series mostly up to 57.5 µM
In short: (§1)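 Measured: luminescence after ATPlite addition (15 min, RT). Exposure: 48 h, 37 C, 5% CO2.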

[2] = tested on: CAOV3; conditions: Gynecologic cancer cell panel viability, ATPlite luminescence, 48 h; series mostly up to 57.5 µM
In short: as §1

[3] = tested on: CASKI; conditions: Gynecologic cancer cell panel viability, ATPlite luminescence, 48 h; series mostly up to 57.5 µM
In short: as §1

[4] = tested on: Es-2; conditions: Gynecologic cancer cell panel viability, ATPlite luminescence, 48 h; series mostly up to 57.5 µM
In short: as §1

[5] = tested on: HeLa; conditions: Gynecologic cancer cell panel viability, ATPlite luminescence, 48 h; series mostly up to 57.5 µM
In short: as §1

[6] = tested on: Hek293T; conditions: Gynecologic cancer cell panel viability, ATPlite luminescence, 48 h, control line for the selectivity index; series mostly up to 57.5 µM
In short: as §1

[7] = tested on: JEG-3; conditions: Gynecologic cancer cell panel viability, ATPlite luminescence, 48 h; series mostly up to 57.5 µM
In short: as §1

[8] = tested on: OV90; conditions: Gynecologic cancer cell panel viability, ATPlite luminescence, 48 h; series mostly up to 57.5 µM
In short: as §1

[9] = tested on: PA-1; conditions: Gynecologic cancer cell panel viability, ATPlite luminescence, 48 h; series mostly up to 57.5 µM
In short: as §1

[10] = tested on: SKOV3; conditions: Gynecologic cancer cell panel viability, ATPlite luminescence, 48 h; series mostly up to 57.5 µM
In short: as §1

[11] = tested on: Tov-21-G; conditions: Gynecologic cancer cell panel viability, ATPlite luminescence, 48 h; series mostly up to 57.5 µM
In short: as §1

[12] = tested on: Tov112D; conditions: Gynecologic cancer cell panel viability, ATPlite luminescence, 48 h; series mostly up to 57.5 µM
In short: as §1
% is scaled to controls: 0 for no effect and ±100 for the full control effect.

COC(=O)C1=CO[C@@H](O[C@@H]2O[C@H](CO)[C@@H](O)[C@H](O)[C@H]2O)[C@@H]2[C@@](C)(O)[C@@H](O)C[C@]12O
inactive: Potency [1] | Potency [2] | Potency [3] | Potency [4] | Potency [5] | Potency [6] | Potency [7] | Potency [8] | Potency [9] | Potency [10] | Potency [11] | Potency [12]

Cc1c(-c2ccnn2C)cc(C(=O)NCc2ccc(S(C)(=O)=O)cn2)c(=O)n1-c1cccc(C(F)(F)F)c1
inactive: Potency [1] | Potency [2] | Potency [3] | Potency [4] | Potency [5] | Potency [6] | Potency [7] | Potency [8] | Potency [9] | Potency [10] | Potency [11] | Potency [12]

CCNC(=O)[C@@H]1CCCN1C(=O)[C@H](CCCN=C(N)N)NC(=O)[C@H](CC(C)C)NC(=O)[C@@H](C)NC(=O)[C@H](Cc1ccc(O)cc1)NC(=O)[C@H](CO)NC(=O)[C@H](Cc1c[nH]c2ccccc12)NC(=O)[C@H](Cc1cnc[nH]1)NC(=O)[C@@H]1CCC(=O)N1
inactive: Potency [1] | Potency [2] | Potency [3] | Potency [4] | Potency [5] | Potency [6] | Potency [7] | Potency [8] | Potency [9] | Potency [10] | Potency [11] | Potency [12]

COc1cc(C/C(=C/NC(C)=O)N(CC(=O)Cc2ccccc2)C(C)=O)cc2c1OCO2
inactive: Potency [1] | Potency [2] | Potency [3] | Potency [4] | Potency [5] | Potency [6] | Potency [7] | Potency [8] | Potency [9] | Potency [10] | Potency [11] | Potency [12]

Clc1ccc(CN[C@H]2CCN(c3ncc(Br)cn3)C2)c(Cl)c1
inactive: Potency [1] | Potency [2] | Potency [3] | Potency [4] | Potency [5] | Potency [6] | Potency [7] | Potency [8] | Potency [9] | Potency [10] | Potency [11] | Potency [12]

COc1cc(NC(=O)c2ccccn2)ccc1Cl
inactive: Potency [1] | Potency [2] | Potency [3] | Potency [4] | Potency [5] | Potency [6] | Potency [7] | Potency [8] | Potency [9] | Potency [10] | Potency [11] | Potency [12]

C(#Cc1cccc(CN2CCOCC2)c1)CCN1CCCCC1
inactive: Potency [1] | Potency [2] | Potency [3] | Potency [4] | Potency [5] | Potency [6] | Potency [7] | Potency [8] | Potency [9] | Potency [10] | Potency [11] | Potency [12]

COc1cc(O[C@@H]2O[C@H](CO)[C@@H](O)[C@H](O)[C@H]2O)c(CCC(=O)OC[C@H]2O[C@@H](Oc3cc(OC)c(C4OC(=O)C(C)(O)C4O)cc3CCC(=O)O)[C@H](O)[C@@H](O)[C@@H]2O)cc1C1OC(=O)C(C)(O)C1O (stereo partly drawn)
inactive: activity change, negative = cytotoxicity [1] -6.26% [at 11.6 µM] | activity change, negative = cytotoxicity [2] -7.94% [at 11.6 µM] | activity change, negative = cytotoxicity [3] -4.91% [at 11.6 µM] | activity change, negative = cytotoxicity [4] 12.3% [at 11.6 µM] | activity change, negative = cytotoxicity [5] 22.8% [at 11.6 µM] | activity change, negative = cytotoxicity [6] -1.4% [at 11.6 µM] | activity change, negative = cytotoxicity [7] -12.6% [at 11.6 µM] | activity change, negative = cytotoxicity [8] -1.59% [at 11.6 µM] | activity change, negative = cytotoxicity [9] -4.41% [at 11.6 µM] | activity change, negative = cytotoxicity [10] -20.1% [at 11.6 µM] | activity change, negative = cytotoxicity [11] -4.07% [at 11.6 µM] | activity change, negative = cytotoxicity [12] 3.59% [at 11.6 µM]

C[C@@H]1CCC2C(C)(C)[C@H](O)CC[C@]2(C)[C@@]12Cc1c(O)cc3c(c1O2)CN(CCO)C3=O (stereo partly drawn)
inactive: Potency [1] | Potency [2] | Potency [3] | Potency [4] | Potency [5] | Potency [6] | Potency [7] | Potency [8] | Potency [9] | Potency [10] | Potency [11] | Potency [12]

COc1ccccc1CC(C(=O)O)N(C)C(=O)c1ccccc1 (stereo not drawn)
inactive: Potency [1] | Potency [2] | Potency [3] | Potency [4] | Potency [5] | Potency [6] | Potency [7] | Potency [8] | Potency [9] | Potency [10] | Potency [11] | Potency [12]

COC(=O)C1=CO[C@@H](O[C@@H]2O[C@H](COC(=O)/C=C/c3cc(OC)c(O)c(OC)c3)[C@@H](O)[C@H](O)[C@H]2O)[C@@H]2C(CO)=CC[C@H]12
inactive: Potency [1] | Potency [2] | Potency [3] | Potency [4] | Potency [5] | Potency [6] | Potency [7] | Potency [8] | Potency [9] | Potency [10] | Potency [11] | Potency [12]

CCC(C)(O)C(O)C(=O)OCc1ccc(O[C@@H]2O[C@H](CO)[C@@H](O)[C@H](O)[C@H]2O)c(OC)c1 (stereo partly drawn)
inactive: Potency [1] | Potency [2] | Potency [3] | Potency [4] | Potency [5] | Potency [6] | Potency [7] | Potency [8] | Potency [9] | Potency [10] | Potency [11] | Potency [12]

CC(=O)O[C@H]1CC[C@@]2(CI)C(=CC[C@@H]3[C@@H]2CC[C@]2(C)[C@@H]([C@H](C)CCCC(C)C)CC[C@@H]32)C1
inactive: activity change, negative = cytotoxicity [1] 15% [at 11.6 µM] | activity change, negative = cytotoxicity [2] 9.25% [at 11.6 µM] | activity change, negative = cytotoxicity [3] -2.47% [at 11.6 µM] | activity change, negative = cytotoxicity [4] -1.33% [at 11.6 µM] | activity change, negative = cytotoxicity [5] 10.9% [at 11.6 µM] | activity change, negative = cytotoxicity [6] 4.14% [at 11.6 µM] | activity change, negative = cytotoxicity [7] -2.55% [at 11.6 µM] | activity change, negative = cytotoxicity [8] -2.38% [at 11.6 µM] | activity change, negative = cytotoxicity [9] 22.4% [at 11.6 µM] | activity change, negative = cytotoxicity [10] 5.27% [at 11.6 µM] | activity change, negative = cytotoxicity [11] 10.3% [at 11.6 µM] | activity change, negative = cytotoxicity [12] 11.8% [at 11.6 µM]

CCC[C@@H]1C[C@@H](C(=O)N[C@@H]([C@H]2O[C@H](SC)[C@H](O)[C@@H](O)[C@@H]2O)[C@@H](C)O)N(C)C1
inactive: Potency [1] | Potency [2] | Potency [3] | Potency [4] | Potency [5] | Potency [6] | Potency [7] | Potency [8] | Potency [9] | Potency [10] | Potency [11] | Potency [12]
